Bioassay records: PubChem, Columbia University Molecular Screening Center
This is a sample that favours compounds with a hit; in the whole collection about 1.5% have one here.
NFkB transloc inh: blocks IL-1B driven NFkB nuclear translocation in HUVEC cells | HUVEC IL-1B NFkB p65 nuclear translocation imaging | inhibition, % at 2 µM | hit rate 0.43% among 94,000 | AID 796;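 active means inhibition above about 30% together with a positive call from visual inspection of the well image, limit read from the data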;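 further: nuclear over cytoplasmic p65 intensity ratio measured by imaging; 0% = IL-1B stimulated DMSO wells and 100% = unstimulated DMSO wells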
IL1B NFkB pot: enhances IL-1B driven NFkB nuclear translocation. HUVEC IL-1B NFkB p65 nuclear translocation imaging. activation, % at 2 µM. hit rate 0.3% among 94,000. AID 819;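 active means activation above 40%, about the mean plus 3 SD, also judged a hit on visual image review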;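 further: percent activation is computed from the nuclear over cytoplasmic p65 intensity ratio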
IL1B cytotox: toxic to HUVEC cells under IL-1B stimulation; cell count reduction, % at 2 µM; hit rate 0.41% among 94,000; AID 845; HUVEC cell count loss, Hoechst imaging, IL-1B stimulated;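 active means cell count reduction more than 3 SD above the screen-wide mean, cut at about 70% in these data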;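 further: normalized per plate to untreated control cells as the no-loss baseline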
VCAM1 TNFa inh: reduces TNF alpha induced VCAM1 expression in HUVEC; inhibition, % at 2 µM; hit rate 0.48% among 95,000; HUVEC TNFa-induced VCAM-1 immunofluorescence, high-content imaging;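 active means inhibition above the batch mean plus 3 SD, with images confirmed as a hit by eye, cut at about 37% in these data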;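 further: 0% = TNF-stimulated DMSO wells and 100% = unstimulated control wells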
TNFa cytotox: HUVEC cytotoxicity counter-screen, TNF alpha stimulated; HUVEC TNFalpha-stimulated, Hoechst cell count, imaging; cell count reduction, % at 2 µM; hit rate 0.17% among 93,000;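 active means cell count reduction exceeding the screen mean by over 5 SD, scaled to untreated wells per plate, cut at about 78% in these data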;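 further: cells counted after 24 h of TNF alpha exposure following the 1 h pretreatment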
* marks the source's active call; other numbers are inactive results; / = not tested or not shown.

SMILES	NFkB transloc inh	IL1B NFkB pot	IL1B cytotox	VCAM1 TNFa inh	TNFa cytotox
O=C(NCc1ccco1)c1ccc(CS(=O)(=O)Cc2ccc(Cl)cc2)o1	11.3	-11.3	14.5	92.8*	79.1*
CCn1c(SCC(=O)Nc2cc(C)on2)nc2sc3c(c2c1=O)CCCC3	96.4*	-96.4	82.7*	-0.3	-7.2
Cc1ccc(NC(=O)c2ccc(N3C(=O)C4CC=C(Cl)CC4C3=O)cc2)cc1 (configuration not stated)	5.6	-64.8	-27.3	10.2	23.0
CCCC(=O)Nc1ccc(NC(=O)C2CC2)cn1	-7.7	7.7	13.0	/	/
CCOC(=O)CNC(=O)C(Cc1ccccc1)NS(=O)(=O)c1cccs1 (configuration not stated)	-4.9	4.9	11.0	-1.4	-18.6
CCOc1ccc(CNC(=O)C2CCN(S(=O)(=O)CC)CC2)cc1OC	-23.9	23.9	93.9*	20.4	7.5
CC(C)(C)SCCNC(=O)CN(c1ccc(F)cc1)S(C)(=O)=O	-10.4	10.4	-12.4	90.0*	79.3*
COCCCNC(=O)Cn1nnc(-c2ccc(NC(=O)c3ccccc3F)cc2)n1	43.0*	-43.0	-12.7	6.5	-5.4
COCCOC(=O)c1[nH]c2c(c1C)C(=O)CC(c1ccccc1)C2 (configuration not stated)	22.3	-22.2	4.1	56.2*	60.2
CC1=C(C(N)=O)C(c2ccc(Cl)cc2Cl)n2ncnc2N1 (configuration not stated)	95.8*	-95.8	63.3	18.4	11.3
Cc1ccc(S(=O)(=O)N2C(=S)SCC2(C)C)cc1	2.3	-2.3	-17.2	11.1	-28.1
CC(=O)Nc1ccc(S(=O)(=O)NCCc2ccc(S(N)(=O)=O)cc2)cc1	30.2*	-30.2	-14.0	-19.5	-23.3
CCN(CC)Cc1nc2c(c(=O)[nH]1)C1(CCCCC1)Cc1ccccc1-2	4.8	-4.8	89.6*	-19.3	/
COc1ccc(NC(=O)/C(Cl)=C(/Cl)S(=O)(=O)Cc2ccccc2)cn1	-68.5	68.5*	-2.6	27.7	-0.8
COC(=O)c1cn(NC(=O)c2ccc(OC)c(OC)c2)c(=O)c2ccccc12	39.0*	-39.0	-2.0	-11.1	14.8
Cn1c(CNC(=O)c2ccc(Cl)cc2)nnc1SCC(=O)Nc1sc2c(c1C#N)CCCC2	2.4	10.2	7.4	3.2	-18.8
CCOC(=O)c1ccccc1NC(=O)c1ccc(Cl)c(S(=O)(=O)N2CCOCC2)c1	3.5	-3.5	-8.8	-18.8	-36.1
CCCCCCC(=O)N(O)C1CC(=O)N(c2ccc(Br)cc2)C1=O (configuration not stated)	-47.8	47.8*	12.3	10.3	-31.2
COc1ccc2nc(NC(=O)C(NS(=O)(=O)c3cccc4nsnc34)C(C)C)sc2c1 (configuration not stated)	3.7	-3.7	17.1	13.3	86.0*
CC12CCC(C(=O)N(CSC(=S)N/N=C\c3ccccc3Cl)C1=O)C2(C)C (configuration not stated)	99.5*	-99.5	94.7*	21.6	1.1
Cc1cc(NC(=O)NC2CCCN2S(=O)(=O)c2ccc(Cl)cc2)no1 (configuration not stated)	-0.6	0.6	-21.6	5.2	4.2
COc1ccc(C(C)=O)c2c(O)cccc12	-4.5	4.5	-10.9	-5.1	-30.0
CC(C)N1CC(O)=C(c2nc3ccccc3[nH]2)C1=N	-18.2	18.2	-7.6	/	100.0*
CCc1c(C)sc2nc(C(C)C)nc(SCC(=O)N3CCc4ccccc4C3)c12	-5.3	5.3	-20.8	-1.8	-1.6
O=[N+]([O-])c1ccc(O)c(/C=N/Nc2ccc(Cl)nn2)c1	-23.3	23.3	-54.8	63.4*	14.6
SMILES	NFkB transloc inh	IL1B NFkB pot	IL1B cytotox	VCAM1 TNFa inh	TNFa cytotox
O=C(CSc1nnc(Cc2cc(=O)[nH]c(=O)[nH]2)n1-c1ccc(Cl)cc1)NCC1CCCO1 (configuration not stated)	3.8	-3.8	3.9	-4.4	-3.2
COc1ccc(-n2nc3c(c2NC(=O)C2CCCC2)CS(=O)C3)cc1 (configuration not stated)	-3.9	3.9	1.8	6.4	-10.0
CCCCOC(=O)Nc1ccc(C)c(Cl)c1	27.9	-27.9	90.7*	-2.9	-8.8
O=C(CCCCCCCC(=O)NCC1CCCO1)NCC1CCCO1 (configuration not stated)	-26.7	26.7	-33.1	21.0	-3.3
Cc1cc(NC(=O)CSc2nc3ccccc3c(=O)n2C2CCCC2)no1	17.4	-17.4	33.7	67.7*	45.7
CC(NS(=O)(=O)c1ccccc1)C(=O)Nc1nccs1 (configuration not stated)	-43.8	43.8*	-10.9	-19.7	-10.7
FC(F)(F)c1ccccc1C1C2=C(Nc3ncnn31)c1ccccc1CCC2 (configuration not stated)	-32.5	32.5	-0.6	8.5	0.8
CCOC(=O)c1cnn(-c2nc3c(C)cccc3s2)c1C	-14.6	14.6	-5.8	91.5*	89.5*
COC(=O)C1C(=O)C2=C(CC1C)NC(=O)CC2c1cccc(C)c1 (configuration not stated)	-9.8	9.8	90.2*	77.1*	87.4*
